Screening results from PubChem.
aSyn 5UTR inh: 5' untranslated region of α-synuclein, MLPCN primary screen. actives 0.82% (n = 300,000). alpha-synuclein 5'UTR reporter, inhibitor activity. AID 1813. inhibition, % (tested at 7.5 µM); in the data active = inhibition above about 60%;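 note: H4 neuroglioblastoma cells stably carrying SNCA 5'UTR luciferase fusion; 0% = DMSO wells and 100% = positive control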
IEC-6 tox: kills IEC-6 intestinal cells in KLF5 counter-screen | IEC-6 cytotoxicity, luminescence viability | inhibition, % at 5 µM | actives 0.78% (n = 290,000) | AID 1825; in the data active = inhibition above about 22%;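 note: 0% = plate median of test compound wells and 100% = cytotoxic reference compound wells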
BaF3 tox: parental Ba/F3 viability inhibition as JAK2V617F counter-screen; AID 1486; CellTiter-Glo ATP luminescence; inhibition, % at 5.6 µM; actives 1.1% (n = 220,000);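 active = inhibition above a per-campaign cutoff, the mean inhibition of all tested compounds plus 3 SD, cut at about 27% in these data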;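 note: 0% = DMSO wells and 100% = JAK Inhibitor I control wells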
APP transl inh: APP translation inhibition. SH-SY5Y APP 5'UTR-luciferase reporter, luminescence. inhibition, % at 2 µM. actives 0.82% (n = 190,000);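 active = inhibition above a set limit, derived from the sample mean plus 3 SD, cut at about 45% in these data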
KLF5 inhibitor: inhibitors of KLF5 expression. inhibition, % at 5 µM. AID 1700. actives 0.23% (n = 290,000). DLD-1 KLF5 promoter-luciferase reporter, luminescence;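 active = inhibition above a per-plate limit of that plate's mean compound inhibition plus 3 SD, cut at about 60% in these data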;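 note: 0% = DMSO wells and 100% = LY294002 at 200 µM; higher means less KLF5 promoter-driven luciferase light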
Ba/F3 V617F tox: lowers viability of Ba/F3 cells expressing EpoR and JAK2V617F; inhibition, % at 5.6 µM; ATP luminescence; actives 1.1% (n = 220,000);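 active = inhibition above the campaign mean plus 3 SD over all tested compounds, cut at about 24% in these data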;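 note: cytokine-independent growth of Ba/F3 cells driven by EpoR plus mutant JAK2; 0% = DMSO-treated cells and 100% = JAK inhibitor I control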
The depositor's hits bear a star; · = not tested or not shown. This is a sample that favours compounds with a hit; in the whole collection about 2.1% have one here.

SMILES	aSyn 5UTR inh	IEC-6 tox	BaF3 tox	APP transl inh	KLF5 inhibitor	Ba/F3 V617F tox
COc1ccc(S(=O)(=O)N2CCCOC2CNC(=O)C(=O)NC2CCCC2)cc1 (centres undefined)	12	7	·	·	-53	·
COc1ccc(Nc2c3c(nc4ccccc24)CCC3)cc1	35	12	·	·	0	·
CC(C)COCc1ccc(O)c2ncccc12	96*	-2	6	6	-15	-1
O=C(O)/C=C/C(=O)NCc1csc2ccccc12	-27	-1	1	·	-9	-5
NC(=S)N=Nc1c(O)n(Cc2ccc(F)cc2)c2ccccc12	17	2	4	-6	-20	4
COc1cc([N+](=O)[O-])ccc1NC(=O)CCS(=O)(=O)c1ccc2c(c1)n(C)c(=O)c(=O)n2C	-12	-12	·	·	-3	·
COc1ccc(C2CC(C(F)(F)F)n3nc(C(=O)N(C)Cc4cn(C)nc4C)c(Cl)c3N2)cc1 (centres undefined)	-17	-1	4	-7	-14	0
Cc1ccc(/C=C/c2nc3ccccc3s2)s1	71*	0	2	-98	-120	-2
CCN(CC)C(=O)Oc1ccc(Cl)c2cccnc12	23	0	5	-22	10	0
COCc1ccc(C(=O)N2CCCC(N3CCN(c4ccc(F)cc4)CC3)C2)o1 (centres undefined)	9	0	·	·	18	·
O=C(Nc1ccccn1)Nc1ccccc1Cl	-131	-1	·	·	-114	·
O=C(CN1C(=O)CCC1=O)Nc1ccc(Cc2ccc(NC(=O)CN3C(=O)CCC3=O)cc2)cc1	-24	-8	3	-25	-1	-1
CCNc1nc(NC(C)(C)C)nc(N2CCCC2)n1	4	0	2	-6	-35	-2
NC(=O)CSc1nnc(CSc2ncccn2)n1-c1ccccc1	5	2	6	7	3	-1
COC(=O)c1cc(S(=O)(=O)NCCc2sccc2C)c[nH]1	-10	3	·	·	-11	·
COc1ccc(NS(=O)(=O)c2ccc(Oc3ncccn3)cc2)cc1	3	4	5	17	2	3
Cc1ccc(C(=O)NCC(=O)OC(C)C(=O)Nc2ccc(N(C)C)cc2)s1 (centres undefined)	-16	2	1	14	-13	-3
COC(=O)/C=C/c1ccccc1S(=O)(=O)N(Cc1ccccc1)Cc1ccco1	89*	·	·	·	·	·
Cn1c(SCn2nnc3ccccc3c2=O)nc2ccccc2c1=O	-11	-5	-2	2	-14	-4
Cc1cc(NC(=O)c2ccccc2)c(Cl)cc1N	64*	-4	-3	·	-4	-4
COc1ccc2c(c1)c(/C=N/Nc1nc3ccccc3[nH]1)c(C)n2C	-115	16	53*	·	-42	2
CCCCNC(=O)c1sc2nc(C)cc(COC)c2c1-n1cccc1	-13	-3	5	-8	-12	0
Cc1ccoc1C(=O)Nc1ccc(CC(=O)O)cc1	84*	3	7	79*	9	2
Cc1cc(C)c2nc(NCCCNC(=S)NCCCN(C)C)c(C#N)cc2c1	96*	-2	6	-11	-24	1
Cc1ccc(-c2nc(Nc3cccc(O)c3)c3ccccc3n2)cc1	13	-2	·	·	-25	·
SMILES	aSyn 5UTR inh	IEC-6 tox	BaF3 tox	APP transl inh	KLF5 inhibitor	Ba/F3 V617F tox
CCOC(=O)c1[nH]c(C)c(C(=O)/C=C/c2ccc(C(=O)O)cc2)c1C	-20	-8	·	·	-23	·
Cc1cc(C)n(-c2nc3c(c(=O)[nH]c(=O)n3C)n2CC(O)COc2ccc(Cl)cc2Cl)n1 (centres undefined)	73*	2	4	-3	-19	-4
CC1CCN(c2c(NCc3ccc(C(=O)N4CCc5ccccc54)cc3)c(=O)c2=O)CC1	88*	0	4	3	-14	1
COc1ccccc1-c1ccc(SCc2cccc(C)c2)nn1	-14	4	66*	-21	-18	61*
O=C(Oc1c(-c2ccccc2)c(=O)n2c3c(cccc13)CC2)c1cccc([N+](=O)[O-])c1	77*	-1	-5	·	-3	-2
CC(C)(C)c1nnc(N/N=C/c2cc(Br)ccc2O)n(N)c1=O	116*	-3	1	80*	9	0
CCOCCCNC(=O)Cn1nc(Cc2ccncc2)c2ccccc2c1=O	-10	-4	·	·	-20	·
Cc1cc(C)cc(NC(=S)N=Nc2c(O)n(C)c3ccc(S(=O)(=O)N4CCOCC4)cc23)c1	63*	4	-2	38	-11	0
Cc1ccc(N(CC(=O)N2CCCCCC2)S(C)(=O)=O)cc1Cl	11	-5	·	·	-13	·
CCOc1ccc(/C=N/NC(=O)c2cc3c(OC)cc(OC)c(OC)c3[nH]2)cc1	-78	7	·	·	-5	·
COC(=O)c1sc(-c2ccc(C(C)(C)C)cc2)cc1NC(=O)CSCC(=O)O	-16	-1	2	·	-10	1
Cc1ccc(NC(=O)C2(c3ccc([N+](=O)[O-])cc3)CCCC2)cc1	26	-1	50*	0	-4	2
O=C(/C=C/Nc1ccc(F)cc1Br)c1ccccc1	70*	7	6	-149	-103	0
CC(C)(C)C1=CC(=O)C(=O)C(C(C)(C)C)=C1	-21	5	2	47*	-5	-1
FCCCOc1ccc(-c2nccc(-c3ccccn3)n2)cc1	-63	10	·	·	-42	·
CC1=CC(C)(C)N(C(=O)CCl)c2cc(C)ccc21	-9	-3	9	-13	2	3
COc1ccc(NC(=O)c2ccccn2)cc1	75*	3	10	-80	4	9
CC1=CC(C)C2(COC(c3ccc[n+](C)c3)OC2)C(C)C1 (centres undefined)	·	3	72*	-2	-17	65*
O=C(OCCCOC(=O)c1ccc(O)cc1)c1ccc(O)cc1	20	-6	·	·	-28	·
CC(C)NC(=O)Cn1c(SCC(=O)N2c3ccccc3CC2C)nc2ccccc21 (centres undefined)	28	-4	95*	0	-33	3
CCOc1ccc(S(=O)(=O)NCCC(=O)Nc2cccc(C(=O)OC)c2)cc1	12	0	·	·	-58	·
CC(=O)C1=C(c2ccccc2)NC(=O)NC1c1cccs1 (centres undefined)	3	-6	·	·	-7	·
O=C(NCc1ccccc1)c1cccc(COc2ccc3c(c2)CCC3)c1	17	8	4	-105	-85	2
CCCCC(=O)Nc1ccc(C(=O)N2CCC(C(=O)OCC)CC2)cc1	18	2	38*	3	-11	-4
CCOC(=O)c1ccccc1NC(=O)CN(c1ccc(OCC)cc1)S(C)(=O)=O	35	0	37*	52*	14	27*
CN(C)c1ccc(/C=C/c2ccc3ccccc3n2)cc1	89*	21	22	·	105*	15
CNC(=O)c1ccc(S(=O)(=O)c2ccc(Cl)cc2)c(NC(C)=O)c1	-19	-1	·	·	-7	·
C(=N\NCc1ccccc1)/c1ccc2ncccc2c1	-10	4	-3	·	-131	-3
